ELG1 genotoxic – induces genotoxicity in HEK293T cells with luciferase-tagged ELG1. HEK293T ELG1-luciferase reporter, luminescence, 16 h. Potency, µM (series often up to 46 µM), for the others: at the top dose activity change, positive = activation, most hits filed as activators. 1.3% of 330,000 active; further: % of control where 0% means no effect; nearly all actives have a fitted effect of over 60% in size
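Screening used a luciferase reporter fused to human ELG1 in HEK293T cells. Luminescence was read on a CCD plate imager after 16 hr exposure and 30 min ONE-Glo incubation.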
MCF10A rereplic – DNA re-replication induction in MCF 10a cells. AID 624296. Potency, µM (titrated, usually from 46.1 µM), without a hit: top-dose activity, positive = re-replication, most hits filed as activators. 2.9% of 350,000 active. MCF 10A DNA re-replication, Hoechst nuclear intensity, 48 h; further: % of control where 0% means no effect; nearly all actives have a fitted effect of over 50% in size
p53 reactivator – re-activators of mutant p53; 0.063% of 320,000 active; H1299 p53-A138V BP100-luciferase reporter, luminescence, 24 h; Potency, µM (titrated, usually from 92.2 µM), inactives show at the top dose activity change, positive = activation, hits mostly activators; AID 504706; further: % of control where 0% means no effect; nearly all actives have a fitted effect of over 45% in size
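p53-null H1299 cells stably carrying temperature-sensitive p53-A138V and a BP100-luciferase reporter were pinned with compounds (4-point, 1:5 series) and held 24 hrs at 37 deg C. Luminescence was read 10 min after detection reagent.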
ELG1 repair inh – inhibitors of ELG1-dependent DNA repair in HEK293T cells. HEK293T ELG1-luciferase reporter, luminescence, 16 h; DNA damage induced by 5-fluorouridine. Potency, µM (titrated, usually from 46.1 µM), inactives show top-dose activity change, negative = inhibition, hits mostly inhibitors. 2.3% of 330,000 active. AID 504467; further: on the % scale 0 is the no-effect control and ±100 the full control effect; nearly all actives have a fitted effect of over 55% in size
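5-Fluorouridine DNA damage + compound/DMSO, 2,000 cells/well, 16 h, 37 °C/5% CO2. ONE-Glo, 30 min RT, luminescence. Readout = decrease in reporter signal.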
SW480 rereplic – inducers of DNA re-replication in SW480 colon cancer cells; SW480 DNA re-replication, Hoechst DNA content imaging, 48 h; 1.8% of 340,000 active; Potency, µM (titrated, usually from 46.1 µM), inactives show at the highest dose re-replication activation, hits mostly activators; AID 624297; further: % of control where 0% means no effect; nearly all actives have a fitted effect of over 55% in size
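Quantitative HTS format with DMSO vehicle controls; 48 hr drug incubation at 37 C, then 40 min Hoechst staining and scanning imager measurement at 405 nm excitation.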
A-T KAP1 phos – potential ataxia-telangiectasia treatment. 0.19% of 320,000 active. Potency, µM (highest dose often 57.5 µM), inactives show at the highest dose activation, most hits filed as activators. F2112 A-T fibroblasts, KAP-1 phosphorylation AlphaLISA; neocarzinostatin DNA damage 30 min before lysis; further: % of control where 0% means no effect; nearly all actives have a fitted effect of over 45% in size
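hTERT-immortalized A-T patient fibroblasts (F2112), 500 cells/well in OPTI-MEM, 1% FBS, got compounds for 60 min, then NCS for 30 min at 37C. Lysates were then assayed for phospho-KAP-1 by AlphaLISA (anti-pKAP1 donor, anti-KAP1 acceptor beads), 6 hr at 25C.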
Active calls of the source: *; ? = inconclusive; / = no result given; [ ] = remark or other dose. Sampled rows, rich in hits. Any-hit rate of the full collection: about 7.1%. The call rests on the fitted dose curve; in most records, active means well fitted curve in the direction sought with a large enough effect; inconclusive means small, poorly fitted or top-dose-only effect, or another doubt; inactive means no such curve, though single readings can be large; an effect the other way counts as inactive or inconclusive. Potency means the concentration at half of the fitted maximal effect.

SMILES	ELG1 genotoxic	MCF10A rereplic	p53 reactivator	ELG1 repair inh	SW480 rereplic	A-T KAP1 phos
CCS(=O)(=O)c1ccc(O)c(NC(=O)CC2(CC(=O)O)CCCC2)c1	1%	-1%	-2%	6%	-13%	-6%
O=C1CCC(C(=O)Nc2cccc(S(=O)(=O)Nc3ccccc3F)c2)=NN1	-5%	11%	-3%	0%	3%	-7%
COc1ccc(C(=O)N/N=C/c2ccc(SC)cc2)cc1	-2%	6%	27%	11%	5.2µM*	2%
COC(=O)c1ccc(C(=O)NC2CCCc3c2cnn3-c2ccccc2F)nc1 (configuration not stated)	-2%	15µM*	9%	?	18µM*	-3%
CCN(CC)S(=O)(=O)c1cccc(-c2nnc(SCCCC(=O)c3ccc(F)cc3)o2)c1	-18%	21%	-2%	16µM*	-12%	25%
O=C(NN=C1C2CC3CC(C2)CC1C3)c1ccccc1O	-3%	18%	4%	-5%	21µM*	-2%
Cc1ccc(CNC(=O)CCc2nc3ccccc3c(=O)[nH]2)cc1	-1%	0%	-21%	-11%	4%	1%
COc1ccc(OC)c(-n2c(=S)[nH]c3cc(C(=O)N(C)Cc4ccccc4)ccc3c2=O)c1	-3%	0%	-4%	-20%	-2%	2%
Cc1ccc(OCC(=O)N2CC(C)CC(C)C2)c([N+](=O)[O-])n1 (configuration not stated)	3%	-2%	3%	-1%	-5%	-1%
COc1cccc2sc(N(C)c3ccccc3)nc12	1.6µM*	15%	?	?	5%	0%
c1ccc2c(c1)CCN(C1=Nc3cccc4cccc1c34)C2	6%	8.2µM*	-2%	?	?	-2%
CCOC(=O)Cc1c(C)nc2c(-c3cccc(Br)c3)c[nH]n2c1=O	-11%	7.3µM*	3%	16µM*	18µM*	1%
CCCc1c(C)nc2ccccc2c1SCCC#N	-8%	?	-3%	23µM*	17%	4%
CCOC(=O)c1cnc(NCc2ccccc2)nc1C	15µM*	10%	?	?	-18%	2%
CCOC(=O)c1[nH]c2ccc(OC)cc2c1NC(=O)C(C)N1CCC2(CC1)OCCO2 (configuration not stated)	-12%	/	-4%	0%	/	12%
CCOC(=O)c1c(-c2ccc(C)o2)csc1NC(=O)CN1CCC(C(N)=O)CC1	-4%	?	-5%	-25%	?	1%
Cc1cc(O)ccc1N/C=C(\C#N)c1nc2ccccc2o1	-1%	18µM*	3%	10%	?	2%
COc1cc(C2Oc3cc(C4Oc5cc(O)cc(O)c5C(=O)C4O)ccc3OC2CO)ccc1O (configuration not stated)	7%	26µM*	7%	3%	17%	-5%
COc1ccccc1OCC(=O)Nc1ccc2c(c1)OCCO2	?	-38%	23%	?	1%	-3%
Cc1ccc(Cn2cc(C(=O)c3ccc(F)cc3)c(=O)c3cc4c(cc32)OCCO4)cc1	-2%	5%	3%	21µM*	3%	3%
Cc1c(CN2CCc3c([nH]c4ccccc34)C2C2CCCCC2)cnn1C (configuration not stated)	-1%	18µM*	-2%	11%	6%	13%
C/C(=N\Nc1ccc2nncn2n1)c1ccccn1	?	?	?	1.2µM*	-1%[9.22 µM]	-8%
